Measured values reported in PubChem BioAssay (Tox21).
Inconclusive results are not listed. Calls of active or inactive are those of the source. Calls follow the shape of the dose curve; as a rule, active = well fitted cell-killing curve with a large enough effect in the repeat runs; inconclusive = weak or mixed curves, or effect the other way; inactive = flat fitted curve, though single readings scatter.

Test: cAMP Responsive Elements (CRE) small molecule antagonists, cell-based qHTS assay: qHTS cell viability counter screen (AID 2060913); also: nearly all actives have a fitted effect of over 40% in size
Conditions: CRE-bla HEK293T viability, CellTiter-Glo luminescence, 5 h; series mostly up to 92.4 µM; viability change, negative = cytotoxic: at the top concentration
How it was run: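 CRE-bla HEK293T cells were seeded in assay medium with 10% dialyzed FBS, incubated 18 hrs at 37 C, then exposed to compounds plus 0.25 uM final NKH477 for 3 hrs. Viability was read by CellTiter-Glo luminescence after 30 min, in the same wells.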
% is scaled to controls: 0 for no effect and ±100 for the full control effect; potency is read from the fitted curve at half-maximal effect.

Compound | viability change, negative = cytotoxic | Potency
CCO[Si](OCC)(OCC)OCC | -10.1% (inactive) | –
CN1[C@@H]2CC[C@H]1CC(OC(=O)c1c[nH]c3ccccc13)C2 (stereo not given in full) | -1.48% [at 42.5 µM] (inactive) | –
Cc1ccc2c(ccc3ccccc32)c1 | 5.35% (inactive) | –
COc1nc(N)nc2nc[nH]c12 | 14.2% (inactive) | –
CC(C)(C)OC(=O)c1ccccc1C(=O)O | 9.47% (inactive) | –
COC(=O)c1ccc(C(=O)OC)cc1 | – | inactive
c1cc(N(CC2CO2)CC2CO2)ccc1Cc1ccc(N(CC2CO2)CC2CO2)cc1 (stereo not given) | 1.21% (inactive) | –
NS(=O)(=O)c1cc2c(cc1C(F)(F)F)NC(Cc1ccccc1)NS2(=O)=O (stereo not given) | 1.05% [at 42.5 µM] (inactive) | –
c1ccc(Sc2ccccc2)cc1 | 9.1% (inactive) | –
O=C(OCc1ccccc1)c1ccccc1O | – | inactive
COC(=O)[C@H]1[C@H]2C[C@@H]3c4[nH]c5cc(OC)ccc5c4CCN3C[C@H]2C[C@@H](OC(=O)COc2ccc(OC)cc2)[C@@H]1OC | 3.64% [at 42.5 µM] (inactive) | –
CN(C)CC/C=C1/c2ccccc2COc2ccc(CC(=O)O)cc21 | -0.648% [at 42.5 µM] (inactive) | –
CCCCCN=C(N)N/N=C/c1c[nH]c2ccc(OC)cc12 | – | 29.8 µM (active)
CCCCCCCC[P+](CCCCCCCC)(CCCCCCCC)CCCCCCCC | – | 17.1 µM (active)
Cc1cccc(CN2CCN(C(c3ccccc3)c3ccc(Cl)cc3)CC2)c1 (stereo not given) | -8.6% [at 42.5 µM] (inactive) | –
CC(=O)Nc1ccn(C2COC(COC(=O)c3ccccc3)O2)c(=O)n1 (stereo not given) | 0.85% [at 42.5 µM] (inactive) | –
Brc1cc2ccccc2c2ccccc12 | -8.24% (inactive) | –
CN(C/C=C/C#CC(C)(C)C)Cc1cccc2ccccc12 | -5.7% [at 42.5 µM] (inactive) | –
C/C=C/C=C/COC(=O)C(C)C | 16.3% (inactive) | –
CCN(CCC#N)c1ccc(N=Nc2c(Cl)cc([N+](=O)[O-])cc2Cl)cc1 | -2.71% (inactive) | –
